Measured values taken from paper PMC4081100, “A DNA-binding-site landscape and regulatory network analysis for NAC transcription factors in Arabidopsis thaliana”.

What was measured:
Assay in all cases: universal protein binding microarray (PBM); transcription factors of Arabidopsis thaliana; high values mean tight binding
Details in all cases: protein: recombinant; tags: GST; chain copies: 2; dsDNA, one strand shown
GST-ANAC092(1-176) = molecular target: T1, GST-ANAC092(1-176) (Arabidopsis thaliana, UniProt Q9FKA0 1-176)
T1 sequence: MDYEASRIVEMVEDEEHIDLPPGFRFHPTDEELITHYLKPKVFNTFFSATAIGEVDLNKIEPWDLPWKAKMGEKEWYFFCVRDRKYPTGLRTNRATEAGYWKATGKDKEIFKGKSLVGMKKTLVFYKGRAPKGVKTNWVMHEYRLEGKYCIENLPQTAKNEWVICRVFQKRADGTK
How it was run: (§1)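 Each value is a normalised enrichment score (E-score) describing binding. The GST-tagged proteins, NAC-domain, full-length or DNA-binding-domain, were induced in cells (zinc-finger proteins with zinc acetate added) and purified on glutathione–Sepharose 4B. They were applied at 200 to 500 nM final, in duplicate, to double-stranded custom all-10-mer Agilent 4 × 180K arrays, and gapped and ungapped 8-mers were scored.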

GST-NTL6(1-168) = GST-NTL6(1-168) (Arabidopsis thaliana, UniProt Q9SCK6 1-168)
How it was run: as §1

GST-ANAC019 NAC domain = molecular target: T2, GST-ANAC019 NAC domain (Arabidopsis thaliana, UniProt Q9C932 14-162)
T2 sequence: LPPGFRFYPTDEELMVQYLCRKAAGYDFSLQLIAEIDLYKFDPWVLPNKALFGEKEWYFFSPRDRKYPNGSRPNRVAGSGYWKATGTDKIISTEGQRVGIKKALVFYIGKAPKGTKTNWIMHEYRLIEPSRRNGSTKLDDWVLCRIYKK
How it was run: as §1

GST-ANAC055(1-171) = molecular target: T3, GST-ANAC055(1-171) (Arabidopsis thaliana, UniProt Q9LDY8 1-171)
T3 sequence: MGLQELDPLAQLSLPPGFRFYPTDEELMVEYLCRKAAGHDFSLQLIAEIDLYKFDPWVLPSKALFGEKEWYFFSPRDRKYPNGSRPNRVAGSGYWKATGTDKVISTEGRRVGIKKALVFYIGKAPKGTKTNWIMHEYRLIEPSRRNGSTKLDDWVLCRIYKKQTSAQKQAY
How it was run: as §1

[1] = molecular target: T4, GST-ANAC092(1-285) full length (Arabidopsis thaliana, UniProt Q9FKA0 1-285)
T4 sequence: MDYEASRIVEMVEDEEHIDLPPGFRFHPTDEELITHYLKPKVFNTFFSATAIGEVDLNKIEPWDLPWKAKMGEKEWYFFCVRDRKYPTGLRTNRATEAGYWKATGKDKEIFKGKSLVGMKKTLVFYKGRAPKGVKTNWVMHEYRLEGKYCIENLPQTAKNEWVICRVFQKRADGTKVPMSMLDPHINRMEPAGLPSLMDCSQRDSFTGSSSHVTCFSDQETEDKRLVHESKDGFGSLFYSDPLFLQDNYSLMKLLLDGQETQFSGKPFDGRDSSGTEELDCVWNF
How it was run: as §1

GST-NST2(1-184) = molecular target: T5, GST-NST2(1-184) (Arabidopsis thaliana, UniProt Q9M274 1-184)
T5 sequence: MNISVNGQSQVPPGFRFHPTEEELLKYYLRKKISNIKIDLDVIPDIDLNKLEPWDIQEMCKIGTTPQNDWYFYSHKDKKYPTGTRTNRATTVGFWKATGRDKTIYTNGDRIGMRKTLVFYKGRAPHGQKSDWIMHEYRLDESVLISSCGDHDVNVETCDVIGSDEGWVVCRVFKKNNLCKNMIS
How it was run: as §1

GST-NTL8 NAC domain = molecular target: T6, GST-NTL8 NAC domain (Arabidopsis thaliana, UniProt Q9XIN7 14-156)
T6 sequence: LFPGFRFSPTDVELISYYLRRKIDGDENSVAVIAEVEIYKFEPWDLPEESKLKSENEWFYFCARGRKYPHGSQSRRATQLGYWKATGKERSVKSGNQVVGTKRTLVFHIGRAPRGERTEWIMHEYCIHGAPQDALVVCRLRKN
How it was run: as §1

GST-SND1(1-203) = molecular target: T7, GST-SND1(1-203) (Arabidopsis thaliana, UniProt Q9LPI7 1-203)
T7 sequence: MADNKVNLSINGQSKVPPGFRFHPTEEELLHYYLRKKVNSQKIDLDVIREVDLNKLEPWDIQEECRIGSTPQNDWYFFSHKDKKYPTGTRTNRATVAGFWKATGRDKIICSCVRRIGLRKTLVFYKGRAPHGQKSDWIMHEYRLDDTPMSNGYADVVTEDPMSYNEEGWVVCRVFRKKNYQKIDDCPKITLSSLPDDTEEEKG
How it was run: as §1

GST-VND3 NAC domain = molecular target: T8, GST-VND3 NAC domain (Arabidopsis thaliana, UniProt Q9FH59 12-162)
T8 sequence: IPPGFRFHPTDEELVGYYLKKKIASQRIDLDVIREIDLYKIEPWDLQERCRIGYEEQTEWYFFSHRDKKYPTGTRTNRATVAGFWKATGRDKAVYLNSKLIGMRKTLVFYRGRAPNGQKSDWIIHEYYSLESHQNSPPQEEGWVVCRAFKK
How it was run: as §1

GST-VND7 NAC domain = molecular target: T9, GST-VND7 NAC domain (Arabidopsis thaliana, UniProt Q9C8W9 9-158)
T9 sequence: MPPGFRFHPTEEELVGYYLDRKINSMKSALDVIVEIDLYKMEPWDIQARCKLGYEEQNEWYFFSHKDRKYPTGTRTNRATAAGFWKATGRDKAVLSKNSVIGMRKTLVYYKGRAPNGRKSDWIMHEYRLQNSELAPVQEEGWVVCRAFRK
How it was run: as §1

GST-ATAF1 NAC domain = molecular target: T10, GST-ATAF1 NAC domain (Arabidopsis thaliana, UniProt Q39013 7-158)
T10 sequence: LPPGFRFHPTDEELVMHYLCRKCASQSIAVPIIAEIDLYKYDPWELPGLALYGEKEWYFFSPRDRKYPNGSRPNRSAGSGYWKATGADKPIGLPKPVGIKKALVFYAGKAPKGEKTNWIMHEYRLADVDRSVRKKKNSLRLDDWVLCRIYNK
How it was run: as §1

GST-NAP(1-166) = molecular target: T11, GST-NAP(1-166) (Arabidopsis thaliana, UniProt O49255 1-166)
T11 sequence: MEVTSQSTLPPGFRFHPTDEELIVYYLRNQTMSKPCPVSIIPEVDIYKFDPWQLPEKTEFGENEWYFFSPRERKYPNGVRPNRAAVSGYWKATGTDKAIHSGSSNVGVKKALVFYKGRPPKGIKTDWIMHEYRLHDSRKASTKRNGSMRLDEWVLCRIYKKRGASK
How it was run: as §1

Sequence of GST-NTL6(1-168) (Q9SCK6 1-168): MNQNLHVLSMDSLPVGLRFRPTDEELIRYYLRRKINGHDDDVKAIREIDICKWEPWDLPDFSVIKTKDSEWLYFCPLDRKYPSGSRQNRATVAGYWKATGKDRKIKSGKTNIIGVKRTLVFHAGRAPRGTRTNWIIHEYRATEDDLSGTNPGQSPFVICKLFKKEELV

Sequence	binding signal (GST-ANAC092(1-176)) [E-score]	binding signal (GST-NTL6(1-168)) [E-score]	binding signal (GST-ANAC019 NAC domain) [E-score]	binding signal (GST-ANAC055(1-171)) [E-score]	binding signal [1] [E-score]	binding signal (GST-NST2(1-184)) [E-score]	binding signal (GST-NTL8 NAC domain) [E-score]	binding signal (GST-SND1(1-203)) [E-score]	binding signal (GST-VND3 NAC domain) [E-score]	binding signal (GST-VND7 NAC domain) [E-score]	binding signal (GST-ATAF1 NAC domain) [E-score]	binding signal (GST-NAP(1-166)) [E-score]
CAAGCAAC	0.426	0.239	0.1	0.139	0.442	0.311	0.13	0.435	0.164	0.139	–	–
CAAGCAAG	0.369	0.235	0.163	0.0997	0.419	0.265	0.111	0.395	0.0934	0.14	0.0612	–
GTTGCTTA	0.342	0.425	–	0.0695	0.393	0.327	0.13	0.469	0.0814	0.14	0.0821	–
ATAGCGTA	0.437	0.0935	–	0.136	0.438	0.355	–	0.476	0.137	0.254	0.165	0.128
GCAAGAAA	0.295	0.306	–	0.0836	0.401	0.201	0.229	0.307	0.12	0.0827	0.189	–
ATTACTTA	0.279	0.49	–	0.191	0.349	0.296	0.31	0.38	0.21	0.154	0.168	0.0737
GAGGTAAC	0.191	0.155	0.078	–	0.2	0.078	0.437	0.236	0.0659	0.0864	0.0779	–
AAGCAACA	0.387	0.333	–	0.134	0.405	0.342	0.194	0.439	0.0696	0.146	0.0645	–
TGGAGTAA	0.319	0.105	–	0.128	0.342	0.317	–	0.454	0.0609	0.131	0.11	–
AAGCAACC	0.425	0.329	–	0.0668	0.453	0.349	0.301	0.479	0.114	0.136	0.0659	–
AGCGTAAG	0.191	0.0608	–	0.0588	0.312	0.172	0.0559	0.4	0.131	0.141	0.0897	–
ATTCCTTA	0.103	0.486	0.0942	0.114	0.115	0.224	0.237	0.306	0.0907	0.064	0.126	–
ACCTTAAC	0.126	0.415	–	0.156	0.147	0.154	0.16	0.13	0.156	0.077	0.155	–
AAAGGAAA	0.196	0.284	0.105	0.11	0.0862	0.179	0.457	0.225	0.166	0.134	0.153	–
TACGCTAA	0.433	0.118	–	0.0682	0.44	0.331	–	0.475	0.171	0.131	0.19	–
TTAAGCAA	0.357	0.471	–	0.133	0.356	0.334	0.252	0.473	0.198	0.227	0.133	–
